Test results from the supplement of paper PMC6555819.

Legend:
Experiment in all cases: PBM binding z-score (relative to random genomic background probes); higher = stronger binding; sequences stand for … in GC…GCGATTGACAGCGTAGAATGAAGG
[1] = tested on: FXR:RXRa (NR concentration 270 nM, RXRa partner concentration 90 nM)
Procedure, shortened: (§1)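 Ligand-free nuclear receptor dimers were applied to custom Agilent 4×180K protein-binding microarrays whose double-stranded probes carried direct-repeat seeds, single-nucleotide variants, half-site ablations and random human genomic background sequences in 34-nt variable regions. Incubation lasted 1 h. Binding z-scores were computed against the random background probes from regression-normalized fluorescence.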

[2] = tested on: LXRa:RXRa (NR concentration 270 nM, RXRa partner concentration 90 nM)
Procedure, shortened: as §1

[3] = tested on: LXRa homodimer (NR concentration 270 nM)
Procedure, shortened: as §1

[4] = tested on: LXRb:RXRa (NR concentration 270 nM, RXRa partner concentration 90 nM)
Procedure, shortened: as §1

[5] = tested on: LXRb homodimer (NR concentration 270 nM)
Procedure, shortened: as §1

[6] = tested on: PPARa:RXRa (NR concentration 270 nM, RXRa partner concentration 90 nM)
Procedure, shortened: as §1

[7] = tested on: PPARg:RXRa (NR concentration 180 nM, RXRa partner concentration 90 nM)
Procedure, shortened: as §1

[8] = tested on: PPARg:RXRa 270nM:90nM, anti-RXR (NR concentration 270 nM, RXRa partner concentration 90 nM)
Procedure, shortened: as §1

[9] = tested on: PPARg:RXRa 30nM:10nM, anti-RXR (NR concentration 30 nM, RXRa partner concentration 10 nM)
Procedure, shortened: as §1

[10] = tested on: PPARg:RXRa 90nM:30nM, anti-RXR (NR concentration 90 nM, RXRa partner concentration 30 nM)
Procedure, shortened: as §1

| Sequence | PBM binding z-score [1] | PBM binding z-score [2] | PBM binding z-score [3] | PBM binding z-score [4] | PBM binding z-score [5] | PBM binding z-score [6] | PBM binding z-score [7] | PBM binding z-score [8] | PBM binding z-score [9] | PBM binding z-score [10] |
| --- | --- | --- | --- | --- | --- | --- | --- | --- | --- | --- |
| GCTATTAGTTGAAAGGGCAACCCAATGATTCTCG | 0.453 | 0.68 | 0.645 | 0.925 | -0.181 | 2.4 | 2.65 | 4.29 | 1.81 | 3.88 |
| GTACCACGGTGAATAGGTCGTTGATGAGTAGGCG | -0.0112 | -0.00221 | -0.237 | -0.365 | -0.842 | 0.664 | 0.525 | 0.597 | -0.227 | 0.557 |
| ACTAGTTGATCAGCTGAGGTCACACACAATTCGG | 3.31 | 2.93 | 1.91 | 3.51 | 0.605 | 3.89 | 1.6 | 2.33 | 0.574 | 1.42 |
| AGAACGAGGGCAACGAGTTGATAGCACGGGTGGC | 0.357 | 0.068 | -0.499 | -0.258 | -0.674 | 1.59 | 1.67 | 1.29 | 0.0508 | 0.609 |
| GCGACTGGGGCATCAGCAGGTTAGCATAACTTAA | -0.723 | -0.775 | -0.738 | 0.063 | -1.51 | 0.705 | 0.575 | 0.572 | -0.512 | 0.0276 |
| CAAACTAGGTGACAGAGGTCAAAGTCCGTGCGTA | 4.84 | 5.47 | 4.88 | 5 | 1.14 | 5.75 | 7.83 | 6.75 | 4.75 | 6.85 |
| TCTATTAGTTGATAAGGGCAACCGAAACAGCGGA | 0.612 | 0.486 | 0.203 | 0.463 | 0.396 | 0.736 | 0.322 | 1.86 | 3.81 | 2.97 |
| ACTAGCAGGCCAAGTTTGGGTCACTCACACAAAG | 0.272 | 0.288 | -0.0849 | 0.693 | -0.282 | 1.41 | 0.507 | 0.233 | -0.397 | -0.0603 |
| CGTCCAAGGTCAAAGGACAGTGAAGAGATGACGG | 6.9 | 5.32 | 0.749 | 3.74 | 1.13 | 5.6 | 5.59 | 5.73 | 2.46 | 4.8 |
| TCACGGAGGACACGAAAGGTCAGAGCTCGACATC | 3.04 | 4.14 | 3.14 | 3.07 | -0.784 | 3.5 | 1.48 | 2.62 | 2.28 | 2.43 |
| AGAATGAGGTTATTAAGATCAGGGATTTGCGGTC | 1.64 | 1.59 | 0.335 | 1.29 | 0.376 | 2.39 | 1.5 | 1.92 | 0.623 | 1.21 |
| ATCGAAAGGTCGACGACGTGAGTATACACCGTTT | 3.9 | 3.08 | -0.00126 | 2.61 | 0.501 | 4.21 | 2.29 | 2.7 | 0.988 | 1.77 |
| TCTAGCAGGCCAGAGGGTCACTCACGAGGTACGG | 0.586 | 0.658 | -0.609 | 1.13 | -1.2 | 2.2 | 1.46 | 2.63 | 1.82 | 2.54 |
| ATCGATAGGTCGACGAGGTGAGTATACACCGTTT | 0.682 | 0.624 | -0.525 | 0.484 | 0.0439 | 1.69 | 1.15 | 0.567 | 0.467 | 0.349 |
| CGAACGAGGGCATGAGTGGATAGCAAATGCCGAT | 0.364 | 0.334 | -0.533 | 0.059 | -0.983 | 1.22 | 1.27 | 0.947 | 0.0449 | 0.449 |
| TCTTGTAGATCAAAGGTAAAGAAAGCCGAAGCCT | 0.667 | 0.672 | -0.3 | 0.446 | -0.436 | 3.14 | 5.41 | 6.12 | 6.21 | 6.93 |
| ACAGACAGGTGATCAAGGTAACTCAGGCTATCAT | 0.0446 | -0.068 | -0.091 | -0.153 | -0.411 | -0.038 | 0.479 | -0.0434 | -0.141 | -0.12 |
| CGAACTAGGTCATTGACAGGAGAGTGAATAGTAA | 4.67 | 2.65 | 0.0352 | 1.64 | -0.158 | 4.89 | 7.41 | 6.44 | 3.96 | 5.77 |
| GTACCAAGATGAATAGGTCGTTGATGAGTAGGCG | -0.271 | -0.137 | -0.17 | -0.161 | -0.482 | 0.287 | 0.526 | -0.163 | -0.282 | -0.197 |
| CCTACTGGGCTAAAAAGGTCATTGATGCCGATAA | 3.31 | 3.96 | 3.16 | 3.89 | 0.0245 | 4.67 | 2.38 | 3.6 | 1.21 | 2.6 |
| ACTTACGGGTCAACGAGGTTACAGCACGCGTATA | 7.13 | 5.03 | 0.828 | 4.72 | 0.537 | 6 | 5.8 | 5.86 | 2.49 | 4.5 |
| CGAACTATGTCAGAACAGGACAGTGAAGGATGAT | 0.0056 | -0.347 | -0.162 | -0.473 | 0.636 | 0.0465 | 0.811 | 0.229 | 0.135 | -0.000779 |
| ATCTCTAGGAAACAAGTTCAGTGAAAGAGAGGAC | 0.431 | 0.902 | 0.383 | 0.587 | 0.528 | 0.467 | 0.409 | 0.0222 | 0.37 | -0.00536 |
